Assay results taken from ChEMBL document CHEMBL3988442, “University of Dundee, Small-Polar-MMV Screening Library” (2021).
For some assays here: Entries with a potency or affinity are not part of this list.

Columns and labels:
Parameters in all cases: scale not given: direction of the effect not stated beside the values
[1] = target: Protein translocase subunit SecA (Escherichia coli (strain K12)) (UniProt P10408); assay: Assay to Identify E. coli SecA ATPase Inhibitors; assay type: functional; conditions: 30 µM
Sequence of Protein translocase subunit SecA (Escherichia coli (strain K12)) (P10408 whole entry): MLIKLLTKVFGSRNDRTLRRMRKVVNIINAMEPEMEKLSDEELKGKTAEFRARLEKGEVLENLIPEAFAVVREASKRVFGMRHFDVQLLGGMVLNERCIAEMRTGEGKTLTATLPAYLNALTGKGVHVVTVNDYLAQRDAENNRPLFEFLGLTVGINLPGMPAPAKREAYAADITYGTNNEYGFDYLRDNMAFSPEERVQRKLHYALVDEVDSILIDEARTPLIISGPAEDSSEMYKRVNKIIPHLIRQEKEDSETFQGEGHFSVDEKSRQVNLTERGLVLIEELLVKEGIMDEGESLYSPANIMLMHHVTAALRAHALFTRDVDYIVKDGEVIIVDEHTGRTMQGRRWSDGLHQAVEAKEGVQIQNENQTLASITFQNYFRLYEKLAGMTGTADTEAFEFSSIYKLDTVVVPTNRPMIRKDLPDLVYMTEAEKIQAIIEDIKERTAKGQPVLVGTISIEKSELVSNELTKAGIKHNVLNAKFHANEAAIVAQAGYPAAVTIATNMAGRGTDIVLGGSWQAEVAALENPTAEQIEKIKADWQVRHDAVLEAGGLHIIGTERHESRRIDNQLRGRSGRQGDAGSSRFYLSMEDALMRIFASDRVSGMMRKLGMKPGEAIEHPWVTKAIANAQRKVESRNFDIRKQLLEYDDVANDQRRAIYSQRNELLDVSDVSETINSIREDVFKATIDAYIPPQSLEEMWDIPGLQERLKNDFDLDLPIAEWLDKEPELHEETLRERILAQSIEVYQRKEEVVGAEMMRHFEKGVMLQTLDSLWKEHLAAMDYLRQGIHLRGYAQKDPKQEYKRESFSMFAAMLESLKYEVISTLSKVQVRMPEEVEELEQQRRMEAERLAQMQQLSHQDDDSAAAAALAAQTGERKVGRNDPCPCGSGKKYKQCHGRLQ

[2] = target: T1, Ubiquitin-activating enzyme e1, putative (Leishmania donovani (strain BPK282A1)) (UniProt E9BSI1); assay: Leishmania donovani Ubiquitin Activating Enzyme (LdE1); assay type: functional; conditions: 30 µM
T1 sequence (whole entry): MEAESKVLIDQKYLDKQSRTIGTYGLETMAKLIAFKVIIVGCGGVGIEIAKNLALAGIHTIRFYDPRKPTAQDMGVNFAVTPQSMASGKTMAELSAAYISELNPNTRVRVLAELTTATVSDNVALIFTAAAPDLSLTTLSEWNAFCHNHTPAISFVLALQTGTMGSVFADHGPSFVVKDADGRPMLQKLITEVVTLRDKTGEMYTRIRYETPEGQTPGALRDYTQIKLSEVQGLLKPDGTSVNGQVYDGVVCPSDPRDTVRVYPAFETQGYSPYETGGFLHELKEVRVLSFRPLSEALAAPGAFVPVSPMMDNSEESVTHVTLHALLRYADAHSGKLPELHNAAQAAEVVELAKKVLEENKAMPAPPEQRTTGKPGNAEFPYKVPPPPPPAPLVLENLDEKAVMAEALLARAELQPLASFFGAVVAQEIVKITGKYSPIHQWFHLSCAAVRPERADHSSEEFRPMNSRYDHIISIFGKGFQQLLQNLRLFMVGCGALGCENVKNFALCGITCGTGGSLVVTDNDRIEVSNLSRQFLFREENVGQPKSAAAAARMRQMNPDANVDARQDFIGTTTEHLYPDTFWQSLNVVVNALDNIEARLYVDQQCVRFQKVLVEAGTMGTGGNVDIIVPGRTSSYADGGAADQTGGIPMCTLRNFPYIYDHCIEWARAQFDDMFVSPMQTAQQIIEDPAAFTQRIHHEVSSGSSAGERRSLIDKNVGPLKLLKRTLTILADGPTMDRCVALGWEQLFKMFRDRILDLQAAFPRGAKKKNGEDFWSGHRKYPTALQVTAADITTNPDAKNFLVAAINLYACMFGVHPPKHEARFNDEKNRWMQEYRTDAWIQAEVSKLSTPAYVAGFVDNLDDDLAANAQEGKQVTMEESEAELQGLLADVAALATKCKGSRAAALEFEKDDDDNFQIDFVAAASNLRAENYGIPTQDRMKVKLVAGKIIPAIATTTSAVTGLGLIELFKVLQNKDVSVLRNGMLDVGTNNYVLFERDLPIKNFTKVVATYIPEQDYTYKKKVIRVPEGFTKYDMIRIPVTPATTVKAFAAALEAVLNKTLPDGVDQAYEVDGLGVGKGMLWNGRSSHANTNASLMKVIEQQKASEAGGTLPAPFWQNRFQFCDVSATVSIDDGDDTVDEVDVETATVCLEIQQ

[3] = target: AMP-activated protein kinase, AMPK (Homo sapiens) (UniProt P54646+O43741+P54619+Q9UGJ0+Q9Y478+Q13131+Q9UGI9); assay: AMP-dependent Kinase enzyme assay. An in vitro enzyme assay that detects ADP turnover that is directly proportional to AMPK activity. This uses naive AMPK that is activated during the assay with MK-8722; assay type: functional; conditions: 30 µM
[4] = target: Sialic acid-binding Ig-like lectin 9 (Homo sapiens) (UniProt Q9Y336); assay: Hs-Siglec9 ALPHAscreen SOP 20170721; conditions: 10 µM
Sequence of Sialic acid-binding Ig-like lectin 9 (Homo sapiens) (Q9Y336 whole entry): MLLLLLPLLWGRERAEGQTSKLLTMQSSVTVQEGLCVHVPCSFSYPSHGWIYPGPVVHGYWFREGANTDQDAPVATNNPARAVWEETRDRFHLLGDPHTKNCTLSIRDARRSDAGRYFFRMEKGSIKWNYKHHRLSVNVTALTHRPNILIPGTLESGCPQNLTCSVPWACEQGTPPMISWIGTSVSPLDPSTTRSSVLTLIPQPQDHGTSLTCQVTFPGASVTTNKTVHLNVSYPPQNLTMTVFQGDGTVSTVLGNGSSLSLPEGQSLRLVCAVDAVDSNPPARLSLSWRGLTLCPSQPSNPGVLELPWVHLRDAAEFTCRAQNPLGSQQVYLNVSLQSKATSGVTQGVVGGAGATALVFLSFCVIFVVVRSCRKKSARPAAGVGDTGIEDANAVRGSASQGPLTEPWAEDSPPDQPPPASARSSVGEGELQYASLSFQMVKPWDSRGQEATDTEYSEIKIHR

[5] = system: Trypanosoma cruzi; assay: Trypanosoma cruzi phosphomannomutase and mannose-1-phosphate guanylyltransferase assay; assay type: functional; conditions: 10 µM
[6] = target: T2, Arginase-2, mitochondrial (Homo sapiens) (UniProt P78540); assay: in vitro enzyme assay to detect the production of urea directly proportional to the activity of Arginase II; assay type: functional; conditions: 33.3 µM; also: in the data most compounds retested in dose-response had high values
T2 sequence (whole entry): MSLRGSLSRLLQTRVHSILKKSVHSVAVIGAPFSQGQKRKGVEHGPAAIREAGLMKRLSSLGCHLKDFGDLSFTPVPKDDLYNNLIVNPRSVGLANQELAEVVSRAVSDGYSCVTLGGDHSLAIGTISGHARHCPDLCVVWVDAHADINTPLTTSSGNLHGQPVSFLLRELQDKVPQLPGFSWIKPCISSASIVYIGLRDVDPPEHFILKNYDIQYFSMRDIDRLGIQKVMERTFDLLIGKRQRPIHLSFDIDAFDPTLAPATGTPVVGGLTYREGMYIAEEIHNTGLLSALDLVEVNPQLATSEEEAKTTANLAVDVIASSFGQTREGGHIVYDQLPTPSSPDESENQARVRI

[7] = target: T3, Proteasome subunit beta (Trypanosoma cruzi) (UniProt O96673); assay: Trypanosoma cruzi proteasome chymotrypsin-like activity (TcProtChymo) assay.; also: in the data most compounds retested in dose-response had high values; assay type: functional; conditions: 9.37 µM
T3 sequence (whole entry): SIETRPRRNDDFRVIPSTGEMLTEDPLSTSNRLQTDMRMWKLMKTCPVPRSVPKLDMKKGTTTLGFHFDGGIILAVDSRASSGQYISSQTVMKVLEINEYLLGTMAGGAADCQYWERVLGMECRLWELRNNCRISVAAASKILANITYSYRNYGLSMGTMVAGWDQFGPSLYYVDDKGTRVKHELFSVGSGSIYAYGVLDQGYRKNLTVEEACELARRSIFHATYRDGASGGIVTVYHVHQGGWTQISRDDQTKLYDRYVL

[8] = organism: Homo sapiens; assay: To identify inhibition of the IFN signalling (Jak-Stat) pathway via expression of an eGFP reporter gene under the control of an IFN-stimulated response element (ISRE) containing MxA promoter.; assay type: functional; conditions: 30 µM
[9] = target: T4, Tyrosyl-tRNA synthetase, putative (Trypanosoma cruzi (strain CL Brener)) (UniProt Q4DSP6); assay: Trypanosoma cruzi tyrosyl tRNA synthetase (TcYRS) _High Tyrosine SOP; assay type: functional; conditions: 30 µM; also: in the data most compounds retested in dose-response had high values
T4 sequence (whole entry): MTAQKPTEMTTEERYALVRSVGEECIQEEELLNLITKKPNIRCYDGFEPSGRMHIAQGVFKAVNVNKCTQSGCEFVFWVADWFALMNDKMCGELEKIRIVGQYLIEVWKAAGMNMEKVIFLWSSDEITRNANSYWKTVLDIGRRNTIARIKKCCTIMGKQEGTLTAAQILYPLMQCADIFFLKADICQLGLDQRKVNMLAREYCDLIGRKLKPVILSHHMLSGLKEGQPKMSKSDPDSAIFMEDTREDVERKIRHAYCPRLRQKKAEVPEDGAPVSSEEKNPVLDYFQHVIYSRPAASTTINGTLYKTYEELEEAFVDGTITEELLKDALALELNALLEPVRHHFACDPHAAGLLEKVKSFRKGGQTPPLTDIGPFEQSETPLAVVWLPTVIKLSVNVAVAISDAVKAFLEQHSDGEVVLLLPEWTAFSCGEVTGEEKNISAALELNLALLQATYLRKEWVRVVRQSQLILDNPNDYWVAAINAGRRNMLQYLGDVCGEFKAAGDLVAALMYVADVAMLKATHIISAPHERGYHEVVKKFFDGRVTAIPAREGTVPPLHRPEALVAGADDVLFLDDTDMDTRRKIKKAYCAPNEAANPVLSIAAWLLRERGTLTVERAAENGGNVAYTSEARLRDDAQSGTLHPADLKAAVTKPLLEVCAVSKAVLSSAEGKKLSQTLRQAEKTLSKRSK

[10] = target: T4, Tyrosyl-tRNA synthetase, putative (Trypanosoma cruzi (strain CL Brener)); assay: Trypanosoma cruzi tyrosyl tRNA synthetase (TcYRS) SOP; assay type: functional; conditions: 30 µM
[11] = target: Chromo domain-containing protein 1 (Saccharomyces cerevisiae (strain ATCC 204508 / S288c) (Baker's yeast)) (UniProt P32657); assay: ScCHD-1 Enzyme Inhibition Assay; assay type: functional; conditions: 30 µM; also: in the data most compounds retested in dose-response had high values
Sequence of Chromo domain-containing protein 1 (Saccharomyces cerevisiae (strain ATCC 204508 / S288c) (Baker's yeast)) (P32657 whole entry, the tested form may be a part): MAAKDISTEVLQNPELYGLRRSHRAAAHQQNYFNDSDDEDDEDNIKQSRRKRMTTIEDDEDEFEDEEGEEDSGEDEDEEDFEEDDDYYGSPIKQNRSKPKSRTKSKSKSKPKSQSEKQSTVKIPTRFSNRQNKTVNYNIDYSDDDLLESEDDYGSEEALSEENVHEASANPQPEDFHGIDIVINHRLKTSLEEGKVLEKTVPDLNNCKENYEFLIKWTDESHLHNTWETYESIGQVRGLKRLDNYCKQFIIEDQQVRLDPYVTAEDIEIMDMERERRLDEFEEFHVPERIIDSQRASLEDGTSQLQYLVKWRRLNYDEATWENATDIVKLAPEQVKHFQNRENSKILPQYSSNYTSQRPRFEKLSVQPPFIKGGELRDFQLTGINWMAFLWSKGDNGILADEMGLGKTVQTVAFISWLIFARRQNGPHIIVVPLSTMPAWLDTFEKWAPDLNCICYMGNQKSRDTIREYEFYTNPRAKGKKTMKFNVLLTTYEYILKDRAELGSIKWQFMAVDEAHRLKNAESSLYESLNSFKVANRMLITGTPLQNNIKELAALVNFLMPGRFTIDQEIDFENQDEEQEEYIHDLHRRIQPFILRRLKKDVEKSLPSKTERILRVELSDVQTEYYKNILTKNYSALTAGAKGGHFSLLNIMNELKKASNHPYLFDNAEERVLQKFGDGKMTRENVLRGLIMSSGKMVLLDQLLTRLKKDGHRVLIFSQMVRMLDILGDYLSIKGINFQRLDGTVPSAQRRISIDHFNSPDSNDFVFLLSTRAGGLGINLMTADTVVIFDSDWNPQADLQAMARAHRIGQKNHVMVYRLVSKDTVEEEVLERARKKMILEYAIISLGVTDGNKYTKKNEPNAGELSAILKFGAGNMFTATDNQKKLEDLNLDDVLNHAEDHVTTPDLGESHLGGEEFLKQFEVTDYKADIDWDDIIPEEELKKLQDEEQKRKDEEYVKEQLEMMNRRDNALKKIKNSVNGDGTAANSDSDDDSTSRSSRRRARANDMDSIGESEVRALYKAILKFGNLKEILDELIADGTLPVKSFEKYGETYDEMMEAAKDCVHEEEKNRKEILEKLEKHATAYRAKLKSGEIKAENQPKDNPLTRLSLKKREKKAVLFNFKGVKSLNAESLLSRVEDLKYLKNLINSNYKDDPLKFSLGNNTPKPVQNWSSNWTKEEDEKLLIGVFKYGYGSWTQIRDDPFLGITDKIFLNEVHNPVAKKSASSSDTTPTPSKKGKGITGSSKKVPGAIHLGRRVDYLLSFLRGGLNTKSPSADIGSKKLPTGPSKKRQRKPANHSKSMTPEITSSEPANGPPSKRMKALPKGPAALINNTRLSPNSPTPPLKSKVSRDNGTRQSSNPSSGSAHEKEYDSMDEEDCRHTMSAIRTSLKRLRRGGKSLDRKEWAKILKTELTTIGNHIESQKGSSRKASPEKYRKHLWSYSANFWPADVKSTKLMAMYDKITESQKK

| Compound | Percent Effect [1] | Percent Effect [2] | Percent Effect [3] | Percent Effect [4] | Percent Effect [5] | Percent Effect [6] | Percent Effect [7] | Percent Effect [8] | Percent Effect [9] | Percent Effect [10] | Percent Effect [11] |
| --- | --- | --- | --- | --- | --- | --- | --- | --- | --- | --- | --- |
| N#Cc1cccc(S(=O)(=O)NC(=O)COC2CCCC2)c1 | -0.529% | 26% | -4.75% | -1.76% | 1.31% | 1.07% | 11.3% | 0.622% | 7.77% | 21.9% | -7.26% |
| Cc1cccc(CN2C(=O)CC[C@@H]3[C@H]2CCN3Cc2ccc(C)s2)n1 | -2.54% | 2.67% | 9.98% | 2.33% | -1.57% | 0.233% | 9.43% | 6.8% | -1.06% | -3.85% | 2.14% |
| Cc1ccc(OCC(=O)NCc2ccccc2F)nc1 | -2.7% | 19.2% | -0.689% | 12.5% | 4.56% | -2.4% | 8.13% | 13.8% | 7.29% | 13.6% | -4.08% |
| CC(NC(=O)NCCN1CCCCCC1=O)c1nncn1C (configuration not stated) | -5.58% | 13.5% | -10.1% | 13.4% | 4.92% | -3.51% | -2.69% | 11.3% | 7.92% | 15.8% | -6.06% |
| CN(C)c1cc(C(=O)NCCc2n[nH]c(=O)[nH]2)ccn1 | -2.65% | 2.63% | 5.52% | 7.32% | -0.487% | 4.73% | 7.38% | 5.92% | 3.19% | 5.2% | -2.56% |
| O=C(CCc1nc2cccnc2[nH]1)NCc1cccnc1 | -3.19% | 25.3% | -5.37% | 0.97% | 3.34% | -0.88% | 15.5% | 9.81% | 8.47% | 15.4% | -10.2% |
| Cn1c(Nc2cn[nH]c2)c(C#N)c(=O)n(C)c1=O | -7.22% | 5.41% | -1.11% | -6.81% | -8.31% | -1.74% | 14.3% | -8.26% | -3.23% | 1.24% | -4.94% |
| COc1cccc(CCNC(=O)CN2CCN(C)CC2C)c1 (configuration not stated) | -1.66% | 0% | -4.34% | -5.98% | -4.92% | 3.51% | 14.5% | 18.7% | 4.95% | 15.8% | -5.6% |
| Cc1nn(CCO)c(C)c1CNC1CCc2c(Cl)cccc21 (configuration not stated) | -3.63% | 8% | -5.26% | 16.9% | 8.67% | 46.9% | 0.174% | 8.33% | 1.64% | 8.64% | -14.3% |
| COCCN1CCC(N(Cc2noc(C3CC3)n2)C(C)=O)C1 (configuration not stated) | -2.54% | 13.5% | -5% | -6.65% | -5.11% | -0.924% | 18.3% | 20.9% | 0.99% | 11% | -8.27% |
| c1coc(-c2noc(CN3CC(n4cccn4)C3)n2)c1 | -5.48% | 7.79% | 3% | -4.91% | 0.49% | 1.05% | 2.18% | 19.4% | 3.81% | 9.41% | -11.1% |
| O[C@H]1[C@H](n2cc(-c3cccnc3)nn2)c2ccccc2C12CCNCC2 | -1.28% | 4.17% | -0.513% | 14.2% | 2.82% | 12.4% | 3.86% | -3.37% | 3.16% | 10.3% | -3.88% |
| CC(C)(C)c1ncc(C(=O)NCCS(N)(=O)=O)s1 | -6.98% | 2.63% | -2.41% | 7.37% | 0.654% | -2.88% | -6.01% | -5.3% | 6.4% | 11.1% | 2.8% |
| CS(=O)(=O)N1CCC(Oc2ccc(C(=O)N3CCSCC3)cc2Cl)CC1 | -2.47% | 9.72% | 3.27% | 18.5% | 4.37% | -2.21% | 3.86% | 25.7% | 3.16% | 7.69% | -2.42% |
| Cc1nccc(CN2CCC(c3nnsc3S(C)(=O)=O)CC2)n1 | -3.04% | 6.76% | 5.68% | 4.24% | -3.75% | -1.16% | 8.89% | 16.8% | 3.23% | 11.7% | -12% |
| CCOc1ncccc1CNC(=O)N1CCCC1c1cc(C)no1 (configuration not stated) | -3.76% | 8% | -5.83% | 0.983% | -1.66% | 0.521% | 12% | 14.2% | 8.2% | 16.1% | -6.86% |
| CN1CCN(CCCNC(=O)c2cc(Cl)c3c(c2)OCO3)CC1 | 0.405% | 9.72% | -11.6% | 9.36% | 3.6% | 10.6% | 27% | -22.6% | 3.16% | 15.4% | -2.83% |
| Cc1nn(-c2ccccc2)nc1C(=O)N1CCCC1c1cnn(C)c1 (configuration not stated) | -5.15% | 0% | -0.474% | 2.1% | -2.32% | -4.99% | 0.539% | 12.6% | 2.97% | 6.1% | 7.07% |
| Cc1ccc(NC2CCN(C(=O)Cc3ccc(C#N)cc3)CC2)nn1 | -4.53% | 2.7% | -6.02% | 18.2% | 4.81% | -4.41% | 3.24% | -19.9% | 6.4% | 18.5% | -10.7% |
| O=C(c1cnc(-c2cccs2)s1)N1CCCC(n2cccn2)C1 (configuration not stated) | -4.52% | 13.5% | 1.78% | 1.67% | -1.6% | -2% | 3.24% | 13.5% | 5.42% | 11.1% | -8.6% |
| Nc1nc(C2CCN(C(=O)c3cscn3)CC2)cs1 | -2.59% | 10.7% | 8.2% | -2.11% | -3.15% | -3.03% | 3.96% | 18.2% | 3.19% | 11.5% | -5.08% |
| Cn1ccnc1-c1ccccc1C(=O)N1CCc2c(nc(N)[nH]c2=O)C1 | -3.72% | 7.79% | 3.19% | 4.47% | -2.06% | -6.9% | 16.8% | 5.31% | 4.3% | 11.1% | 3.09% |
